Consider 8 compounds from PubChem BioAssay.

Records with an inconclusive call do not appear. Activity calls are given as the source filed them.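 Rule for the calls, unless noted: active = percent response above a set limit, the screen-wide mean plus 3 SD (cut at about 130% in these data); inactive = the rest.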

A short description of assay [1]: yeast TOR pathway RPL19A-GFP modulators, primary screen, cell-based, S. cerevisiae, multiplex flow cytometry (AID 1862; in the data active = percent of DMSO control GFP below about 86%;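 note: lower values mimic rapamycin by blocking the RPL19A rise seen in DMSO cells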). The conditions noted are these: S. cerevisiae RPL19A-GFP strain, flow cytometry fluorescence, 3 h; at 10 µM; stronger effect = lower value. In general terms: In flow cytometry, cells or beads pass a laser one at a time.
A short description of assay [2]: modulators of MEP2-GFP levels in yeast, primary screen, S. cerevisiae, multiplex flow cytometry (AID 1867;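 active = GFP response, as percent of the DMSO control, above the screen-wide mean plus 3 SD, about 139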;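 note: median GFP channel fluorescence of barcode-gated MEP2-GFP cells measured by flow cytometry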). Conditions: S. cerevisiae MEP2-GFP strain, 3 h, at 10 µM, stronger effect = higher value, 100% means same as DMSO wells.
Assay [3] is described as follows: modulators of CIT2-GFP expression in yeast, primary screen, S. cerevisiae, GFP fusion, multiplex flow cytometry (AID 1870).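 Note: barcoded CIT2-GFP strain pooled with four other GFP strains with rapamycin as positive control; median GFP fluorescence per well over plate mean of DMSO wells so 100% = DMSO.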 The conditions noted are these: 3 h, at 10 µM, stronger effect = higher value.
A short description of assay [4]: modulators of LAP4-GFP expression in yeast, primary screen, S. cerevisiae, multiplex flow cytometry (AID 1873;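 active = GFP signal, as percent of the solvent control, above the screen mean plus 3 SD, about 149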). The conditions noted are these: 3 h, at 10 µM, stronger effect = higher value.
Assay [5] in a line: modulators of AGP1-GFP expression in yeast TOR pathway, primary screen, cell-based, multiplex flow cytometry, S. cerevisiae (AID 1887;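 active = GFP signal above the screen-wide mean plus 3 SD, that is over about 124.5% of the solvent control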;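 note: AGP1-GFP fusion strain of S. cerevisiae within a five-strain barcoded multiplex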). The conditions noted are these: 3 h, at 10 µM, stronger effect = higher value.
Assay [6] can be described thus: inhibitors of CD8+ T cell-vesicle binding, pilot screen, LFA-1/ICAM-1 modulator project, MLPCN validation set, flow cytometry (AID 2523;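 active = response below a set limit, under 55% cells CD8-positive and vesicle-bound, and CD8 cells' 90th-percentile brightness under 279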;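 for vesicle binding response: mean PE anti-B7-1 fluorescence of CD8+ cells relative to row control; 100% = QL9-loaded vesicles with DMSO vehicle in the same plate row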). The conditions noted are these: 2C mouse CD8+ T cells, at 7 µM, stronger effect = lower value; double positive events: measured here: CD8+/vesicle+ event percentage.
The target in assay [7] is Integrin beta-1 (Homo sapiens) + Integrin alpha-4 (Homo sapiens) (UniProt P13612+P05556). Nature of the assay: inhibition of HUTS-21 binding to VLA-4, pilot screen, VLA-4 allosteric modulator project, U937 cells, HUTS-21 mAb, flow cytometry, validation set (AID 2674;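 active = inhibition above 50%, about 3 SD of the validation set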;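 note: antibody binding induced by the VLA-4 ligand LDV present at three times its Kd; 0% = LDV ligand with antibody and no compound and 100% = antibody without LDV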). Conditions: HUTS-21 LIBS mAb binding, at 6.7 µM, stronger effect = higher value, binding induced by LDV ligand.
Integrin beta-1 (Homo sapiens) + Integrin alpha-4 (Homo sapiens), sequence (P05556 whole entry, looked up): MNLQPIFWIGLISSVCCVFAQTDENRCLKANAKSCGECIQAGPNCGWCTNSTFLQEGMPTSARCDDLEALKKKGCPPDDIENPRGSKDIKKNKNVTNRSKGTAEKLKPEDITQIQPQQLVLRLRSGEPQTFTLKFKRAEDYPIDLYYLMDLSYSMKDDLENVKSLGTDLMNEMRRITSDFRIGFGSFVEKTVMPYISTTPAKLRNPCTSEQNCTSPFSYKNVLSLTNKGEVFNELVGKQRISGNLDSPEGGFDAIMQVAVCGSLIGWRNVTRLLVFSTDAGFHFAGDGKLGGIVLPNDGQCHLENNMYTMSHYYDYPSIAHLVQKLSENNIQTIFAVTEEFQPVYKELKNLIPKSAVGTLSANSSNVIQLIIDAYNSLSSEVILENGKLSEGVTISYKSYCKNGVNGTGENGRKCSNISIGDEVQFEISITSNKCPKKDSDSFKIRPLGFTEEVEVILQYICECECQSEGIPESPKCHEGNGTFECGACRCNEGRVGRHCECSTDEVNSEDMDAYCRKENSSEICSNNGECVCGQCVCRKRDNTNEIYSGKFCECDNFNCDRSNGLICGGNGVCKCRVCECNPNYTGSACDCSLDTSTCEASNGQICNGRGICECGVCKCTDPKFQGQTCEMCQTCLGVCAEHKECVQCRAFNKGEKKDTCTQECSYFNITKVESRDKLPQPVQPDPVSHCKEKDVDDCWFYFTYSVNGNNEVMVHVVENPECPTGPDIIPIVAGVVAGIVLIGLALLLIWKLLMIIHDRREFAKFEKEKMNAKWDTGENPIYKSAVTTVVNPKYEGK
Integrin beta-1 (Homo sapiens) + Integrin alpha-4 (Homo sapiens), sequence (P13612 whole entry, looked up): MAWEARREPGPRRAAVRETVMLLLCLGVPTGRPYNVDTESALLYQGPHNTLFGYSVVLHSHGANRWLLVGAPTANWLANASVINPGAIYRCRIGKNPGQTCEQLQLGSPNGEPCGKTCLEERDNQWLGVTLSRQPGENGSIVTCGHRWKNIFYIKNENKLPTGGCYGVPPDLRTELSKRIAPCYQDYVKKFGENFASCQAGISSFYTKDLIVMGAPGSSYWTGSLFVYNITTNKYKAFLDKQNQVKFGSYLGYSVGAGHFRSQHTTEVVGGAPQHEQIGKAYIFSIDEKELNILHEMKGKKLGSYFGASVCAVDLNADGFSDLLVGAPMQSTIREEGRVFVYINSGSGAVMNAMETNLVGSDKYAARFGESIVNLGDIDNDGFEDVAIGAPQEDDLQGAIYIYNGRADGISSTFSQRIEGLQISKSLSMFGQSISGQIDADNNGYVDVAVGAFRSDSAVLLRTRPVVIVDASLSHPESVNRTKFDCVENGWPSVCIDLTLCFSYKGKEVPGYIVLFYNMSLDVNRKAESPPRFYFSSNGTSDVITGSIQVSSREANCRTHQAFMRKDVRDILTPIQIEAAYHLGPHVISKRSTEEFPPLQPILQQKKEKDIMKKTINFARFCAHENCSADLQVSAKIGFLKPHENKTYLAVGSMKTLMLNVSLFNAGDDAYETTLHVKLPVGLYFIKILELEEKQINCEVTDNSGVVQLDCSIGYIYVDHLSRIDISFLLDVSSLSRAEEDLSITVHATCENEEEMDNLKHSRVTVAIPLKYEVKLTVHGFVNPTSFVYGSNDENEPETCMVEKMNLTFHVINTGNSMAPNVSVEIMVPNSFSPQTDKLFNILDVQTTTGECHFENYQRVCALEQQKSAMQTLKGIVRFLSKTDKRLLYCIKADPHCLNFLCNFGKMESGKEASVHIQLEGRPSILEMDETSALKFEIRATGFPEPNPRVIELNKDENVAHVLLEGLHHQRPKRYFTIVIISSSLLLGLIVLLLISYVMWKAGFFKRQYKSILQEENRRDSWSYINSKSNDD
A short description of assay [8]: superoxide lowering in aged yeast cells, pilot screen, validation compound set (AID 2706;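 active = superoxide response below 65% of plate, a cut near 3 SD across the whole screen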;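 note: yeast exposed to compound for one week at 30 degrees C before staining; 100% = mean of all compound wells on the same plate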). Conditions: S. cerevisiae aging, superoxide DHE fluorescence; at 10 µM; stronger effect = lower value.
Assay [9] deals with Beta-adrenergic receptor kinase 1 (Homo sapiens) (UniProt P25098). Nature of the assay: GRK2 binders displacing RNA aptamer, biochemical, validation, human GRK2, bead flow cytometry (AID 488806;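 active = aptamer binding inhibition above 30%, about 3 SD of noise from non-fluorescent compounds; inactive = inhibition at or below 30%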). Conditions: bead-bound GRK2, FAM-aptamer displacement, at 10 µM, stronger effect = higher value.
Beta-adrenergic receptor kinase 1 (Homo sapiens), sequence (P25098 whole entry, looked up): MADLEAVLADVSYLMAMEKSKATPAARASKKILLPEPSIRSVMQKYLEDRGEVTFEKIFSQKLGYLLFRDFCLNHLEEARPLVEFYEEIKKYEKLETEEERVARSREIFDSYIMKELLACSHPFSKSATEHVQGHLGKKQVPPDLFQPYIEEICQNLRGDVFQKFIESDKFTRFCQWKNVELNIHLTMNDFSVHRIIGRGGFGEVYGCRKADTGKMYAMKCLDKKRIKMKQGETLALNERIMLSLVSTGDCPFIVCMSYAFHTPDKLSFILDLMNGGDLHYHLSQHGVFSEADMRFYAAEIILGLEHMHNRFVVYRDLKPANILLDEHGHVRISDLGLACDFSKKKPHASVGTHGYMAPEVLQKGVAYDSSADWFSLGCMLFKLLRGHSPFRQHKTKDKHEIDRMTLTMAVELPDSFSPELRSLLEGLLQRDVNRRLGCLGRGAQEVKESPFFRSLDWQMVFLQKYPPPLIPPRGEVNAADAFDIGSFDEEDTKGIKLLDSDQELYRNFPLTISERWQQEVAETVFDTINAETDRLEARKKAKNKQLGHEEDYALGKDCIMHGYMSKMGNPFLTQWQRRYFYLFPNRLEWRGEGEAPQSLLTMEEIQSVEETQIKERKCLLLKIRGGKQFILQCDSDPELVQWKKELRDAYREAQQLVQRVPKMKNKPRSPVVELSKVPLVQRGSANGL
The target of assay [10] is Beta-2 adrenergic receptor (Homo sapiens) (UniProt P07550). Briefly: beta2AR agonists driving receptor internalization, pilot screen, cell-based, FAP fluorogen, flow cytometry, validation set (AID 504459;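 active = percent response above 42, roughly 3 SD of non-fluorescent test compounds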;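 note: agonist-driven loss of surface beta2AR via internalization measured by FAP dye flow cytometry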). Conditions: Am2.2-beta2AR cells, FAP surface receptor flow cytometry; at 10 µM; stronger effect = higher value.
Beta-2 adrenergic receptor (Homo sapiens), sequence (P07550 whole entry, looked up): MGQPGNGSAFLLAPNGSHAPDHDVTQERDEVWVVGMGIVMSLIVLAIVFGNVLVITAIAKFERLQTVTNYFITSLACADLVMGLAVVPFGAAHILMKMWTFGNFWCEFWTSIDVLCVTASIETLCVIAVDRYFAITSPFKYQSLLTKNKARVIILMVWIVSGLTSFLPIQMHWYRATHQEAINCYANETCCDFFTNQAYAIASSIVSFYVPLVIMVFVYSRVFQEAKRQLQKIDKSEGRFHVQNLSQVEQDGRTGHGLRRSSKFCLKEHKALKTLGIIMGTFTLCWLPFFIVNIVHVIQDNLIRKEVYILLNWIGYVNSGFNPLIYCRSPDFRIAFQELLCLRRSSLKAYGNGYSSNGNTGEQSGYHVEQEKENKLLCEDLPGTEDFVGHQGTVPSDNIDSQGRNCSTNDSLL
In assay [11] the target is AP-2 complex subunit beta (Homo sapiens) (UniProt P63010). Nature of the assay: inhibitors of arrestin peptide binding to AP2, pilot screen, biochemical, validation set, GST-AP2 beads, flow cytometry (AID 504541;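 active = inhibition above 54%, about 3 SD of non-fluorescent compounds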;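 note: AP2 carries R879A mutation and is captured from E. coli lysate; bead-bound FITC arrestin peptide fluorescence measuring arrestin peptide binding to AP2; 0% = DMSO wells and 100% = excess unlabeled arrestin peptide control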). The conditions noted are these: FITC arrestin peptide, at 10 µM, stronger effect = higher value, AP2 beta2 appendage fragment, R879A mutant.
AP-2 complex subunit beta (Homo sapiens), sequence (P63010 whole entry, looked up, the tested form may be a part, one chain of several): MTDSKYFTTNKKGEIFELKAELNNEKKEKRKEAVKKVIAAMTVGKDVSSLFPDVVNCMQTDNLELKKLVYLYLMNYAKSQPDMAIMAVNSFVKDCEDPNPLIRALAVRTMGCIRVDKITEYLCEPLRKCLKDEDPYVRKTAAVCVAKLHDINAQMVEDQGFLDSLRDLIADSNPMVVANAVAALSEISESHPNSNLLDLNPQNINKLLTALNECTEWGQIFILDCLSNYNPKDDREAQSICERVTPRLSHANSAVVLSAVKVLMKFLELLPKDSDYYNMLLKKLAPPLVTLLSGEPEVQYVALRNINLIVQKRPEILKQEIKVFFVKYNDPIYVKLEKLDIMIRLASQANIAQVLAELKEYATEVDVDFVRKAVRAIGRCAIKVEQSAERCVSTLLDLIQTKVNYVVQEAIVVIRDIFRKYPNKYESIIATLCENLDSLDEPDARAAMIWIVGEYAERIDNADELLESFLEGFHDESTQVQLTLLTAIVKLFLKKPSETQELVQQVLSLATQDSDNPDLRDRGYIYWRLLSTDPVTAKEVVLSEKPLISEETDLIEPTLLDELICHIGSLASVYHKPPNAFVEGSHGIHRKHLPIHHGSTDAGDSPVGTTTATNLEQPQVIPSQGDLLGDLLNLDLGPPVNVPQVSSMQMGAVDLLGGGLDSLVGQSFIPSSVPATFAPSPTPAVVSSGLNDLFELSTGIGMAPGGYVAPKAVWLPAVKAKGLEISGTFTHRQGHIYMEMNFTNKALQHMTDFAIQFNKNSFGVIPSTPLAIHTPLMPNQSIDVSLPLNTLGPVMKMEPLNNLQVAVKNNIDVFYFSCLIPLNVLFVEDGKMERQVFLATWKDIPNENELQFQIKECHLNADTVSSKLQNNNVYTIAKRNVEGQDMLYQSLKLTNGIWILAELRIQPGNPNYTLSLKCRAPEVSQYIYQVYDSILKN
The nature of assay [12]: yeast V-ATPase proton transport modulators, S. cerevisiae, pHLuorin, HTS validation (AID 504600; in the data active = response above about 15%;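 note: plate controls were DMSO for no effect and reference compound for full effect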). The conditions noted are these: S. cerevisiae pHLuorin cytosolic pH, at 10 µM, stronger effect = higher value.
Assay [13] deals with anti-desmoglein-3 scFv antibody binding to human DSG3. Briefly: inhibitors of anti-DSG3 scFv binding to DSG3, pilot screen, biochemical, validation compound set, bead-based, flow cytometry (AID 588368;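 active = binding below the plate cutoff, the plate median minus 3 SD, with a reading above zero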;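 note: signal is the median channel fluorescence of bead-bound GFP antibody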). Conditions: Protein G beads, DSG3-Fc, scFv-GFP binding, at 10 µM, stronger effect = lower value.
The nature of assay [14]: inhibitors of fungal efflux pumps CDR1, CDR2, MDR1, pilot screen, validation compound set, multiplex, phenotypic (AID 588506;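 active = efflux inhibition above 0.42, the validation set average plus 4 SD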;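 note: Nile Red retained in cells so higher fluorescence means more efflux inhibition; 0 = negative control wells and 1 = enniatin B 25 µM full block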). The conditions noted are these: S. cerevisiae pump-expressing triplex, Nile Red efflux flow cytometry; at 10 µM; stronger effect = higher value; the pumps come from Candida albicans.
Assay [15] has as its target ATP-binding cassette sub-family B member 6 (Homo sapiens) (UniProt Q9NP58). Briefly: ABCB6 transporter inhibitors, pilot screen, K562-ABCB6 cells, flow cytometry, validation set (AID 588550;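 active = inhibition above the screen-wide mean plus 3 SD, about 51%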;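 note: 0% = DMSO wells and 100% = benzethonium chloride 70 µM positive control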). Conditions: K562-ABCB6 porphyrin accumulation, 1 h, at 10 µM, stronger effect = higher value.
A short description of assay [16]: promoters of myeloid differentiation in arrested cells, primary screen, cell-based, GFP/MAC1 double positive, flow cytometry, validation set (AID 588685;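 active = differentiation response of at least 50%, scaled between solvent and reference control, from cells with both markers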;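 note: compound exposure lasts four days before antibody staining and flow analysis; 0% = DMSO wells and 100% = 5 µM fulvestrant positive control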). Conditions: ER-HoxA9 marrow cells, stronger effect = higher value, normalized: vehicle 0, fulvestrant 100.

In general, inhibition refers to the relative decrease from the control value, in per cent.

ATP-binding cassette sub-family B member 6 (Homo sapiens), sequence (Q9NP58 whole entry, looked up): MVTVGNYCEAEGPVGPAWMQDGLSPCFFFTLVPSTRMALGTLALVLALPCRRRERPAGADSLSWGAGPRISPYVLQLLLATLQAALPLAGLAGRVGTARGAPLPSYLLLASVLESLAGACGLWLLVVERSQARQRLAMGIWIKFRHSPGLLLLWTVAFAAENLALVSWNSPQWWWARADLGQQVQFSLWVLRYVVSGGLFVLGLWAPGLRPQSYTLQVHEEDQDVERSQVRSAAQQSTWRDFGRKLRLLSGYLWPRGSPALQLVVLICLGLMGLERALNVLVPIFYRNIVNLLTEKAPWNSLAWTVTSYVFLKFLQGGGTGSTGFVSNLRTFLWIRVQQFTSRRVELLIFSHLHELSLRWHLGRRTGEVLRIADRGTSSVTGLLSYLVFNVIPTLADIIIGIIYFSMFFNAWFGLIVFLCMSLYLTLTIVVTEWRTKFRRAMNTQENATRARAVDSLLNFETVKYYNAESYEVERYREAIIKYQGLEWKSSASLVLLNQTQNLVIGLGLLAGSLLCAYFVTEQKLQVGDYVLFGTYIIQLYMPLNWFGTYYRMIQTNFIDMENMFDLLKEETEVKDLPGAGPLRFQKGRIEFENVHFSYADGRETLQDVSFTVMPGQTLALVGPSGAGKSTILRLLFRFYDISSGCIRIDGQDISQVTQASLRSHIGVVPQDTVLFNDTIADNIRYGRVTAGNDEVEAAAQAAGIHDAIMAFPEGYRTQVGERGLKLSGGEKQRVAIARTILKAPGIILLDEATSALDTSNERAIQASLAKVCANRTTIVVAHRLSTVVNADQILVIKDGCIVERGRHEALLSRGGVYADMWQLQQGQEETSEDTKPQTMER

As for `COc1ccc(CNC(=O)C2CCCN2C)cc1OC` (stereo unspecified), the percent of DMSO control GFP in [1] was 98.8% (inactive). Also, the GFP response vs DMSO is 99.7% (inactive) in [2] and 92.6% (inactive) in assay [4]. For the same compound, the percent response of DMSO control in assay [3] is 101% (inactive). In assay [5], the GFP response, % of DMSO was 96.7% (inactive). Besides, the double positive events in [6] came to 62%. In assay [6], the vesicle binding response was 141% (inactive). Moreover, the inhibition in [7] is 1.59% (inactive); in [11], -3.62% (inactive); in assay [15], -5% (inactive). Further, in assay [8], the superoxide response (% of plate) is 87.7% (inactive). The aptamer binding inhibition in [9] is -2% (inactive). In addition, the results for the response in assay [10] and in [12] were 7.42% (inactive) and -0.65% (inactive), respectively. Further, in [13], the binding (% of control) was 104% (inactive). For the same compound, in assay [14], the efflux inhibition (fraction of control) was -0.29 (inactive). Besides, the differentiation response in assay [16] was -7.5% (inactive).
For `COc1ccc(C2c3c(n[nH]c3C)CC(C)(O)C2C(C)=O)cc1OC` (stereo unspecified), the percent of DMSO control GFP in [1] is 87.3% (inactive). Further, the GFP response vs DMSO in [2] is 129% (inactive); in [4], 76.5% (inactive). Besides, the percent response of DMSO control in assay [3] is 97.9% (inactive). The GFP response, % of DMSO in assay [5] was 90.3% (inactive). The compound further had a double positive events in assay [6] of 67.8%. Also, the vesicle binding response in assay [6] is 58.4% (inactive). Further, the inhibition in [7] is 10.3% (inactive); in assay [11] it was -0.31% (inactive); in assay [15], 7% (inactive). In assay [8], the superoxide response (% of plate) was 106% (inactive). For the same compound, the aptamer binding inhibition in [9] is 4% (inactive). For the same compound, the response in assay [10] is -2.94% (inactive); in [12], 0.84% (inactive). Besides, the binding (% of control) in assay [13] was 103% (inactive). Further, in assay [14], the efflux inhibition (fraction of control) is -0.13 (inactive). Also, in [16], the differentiation response is 13.1% (inactive).
Consider `CCOC(=O)C(NC(=O)CCC(=O)Nc1ccc(S(N)(=O)=O)cc1)C(O)c1ccccc1` (stereo unspecified), for which the percent of DMSO control GFP in assay [1] was 96.5% (inactive). Further, the GFP response vs DMSO in [2] is 103% (inactive); in assay [4], 106% (inactive). The percent response of DMSO control in [3] is 100% (inactive). Also, the GFP response, % of DMSO in [5] was 101% (inactive). In [6], the double positive events was 57.6%. Besides, the vesicle binding response in assay [6] was 361% (inactive). The inhibition is 15.1% (inactive) in assay [7], 5.81% (inactive) in assay [11] and 7% (inactive) in assay [15]. In addition, in assay [8], the superoxide response (% of plate) is 102% (inactive). Also, the aptamer binding inhibition in [9] is 6% (inactive). Besides, the response was -25.5% (inactive) in assay [10] and -6.43% (inactive) in assay [12]. Besides, the binding (% of control) in [13] is 101% (inactive). The efflux inhibition (fraction of control) in assay [14] was 0 (inactive). Further, the differentiation response in assay [16] is -7.94% (inactive).
`CN1CCN(CCCN2c3ccccc3Sc3ccc(Cl)cc32)CC1`: the percent of DMSO control GFP in assay [1] is 99.3% (inactive). Also, the GFP response vs DMSO was 102% (inactive) in assay [2] and 113% (inactive) in assay [4]. The percent response of DMSO control in assay [3] was 97% (inactive). For the same compound, in assay [5], the GFP response, % of DMSO was 120% (inactive). In assay [6], the double positive events was found to be 61.4%. For the same compound, the vesicle binding response in assay [6] was 179% (inactive). Besides, the inhibition was 63.6% (active) in assay [7], 0.77% (inactive) in [11] and 7% (inactive) in [15]. For the same compound, in assay [8], the superoxide response (% of plate) was 70.1% (inactive). The aptamer binding inhibition in assay [9] is 0% (inactive). The figures for the response in assay [10] and in assay [12] were -15% (inactive) and 1.39% (inactive), respectively. Moreover, the binding (% of control) in assay [13] was 106% (inactive). Moreover, the efflux inhibition (fraction of control) in assay [14] was -0.17 (inactive). Besides, in [16], the differentiation response was 3.88% (inactive).
With `Cc1cn([C@H]2C=C[C@@H](CO)O2)c(=O)[nH]c1=O`, in assay [1], the percent of DMSO control GFP is 101% (inactive). The GFP response vs DMSO in assay [2] is 104% (inactive); in assay [4], 92% (inactive). Besides, the percent response of DMSO control in assay [3] was 94.2% (inactive). Also, the GFP response, % of DMSO in [5] was 93.5% (inactive). This compound also yielded a double positive events in assay [6] of 65.8%. Also, the vesicle binding response in assay [6] was 705% (inactive). For the same compound, the results for the inhibition in [7], in assay [11] and in assay [15] were 16.1% (inactive), -12% (inactive) and 3% (inactive), respectively. Further, the superoxide response (% of plate) in [8] is 94.6% (inactive). Moreover, the aptamer binding inhibition in [9] was 3% (inactive). Also, the response in assay [10] was -6.71% (inactive); in assay [12], 3.71% (inactive). For the same compound, the binding (% of control) in assay [13] was 101% (inactive). In [14], the efflux inhibition (fraction of control) is 0.02 (inactive). Also, the differentiation response in assay [16] is 1.22% (inactive).
For `COc1ccc(C(CC(=O)N2CCOCC2)C(C)C)cc1` (stereo unspecified), the percent of DMSO control GFP in assay [1] is 100% (inactive). For the same compound, the GFP response vs DMSO in assay [2] is 99.6% (inactive); in assay [4], 118% (inactive). For the same compound, the percent response of DMSO control in assay [3] is 101% (inactive). Also, in assay [5], the GFP response, % of DMSO is 106% (inactive). In [6], the double positive events was determined as 55.7%. Further, the vesicle binding response in assay [6] was 56.1% (inactive). Besides, the inhibition in [7] was 2.3% (inactive); in assay [11], -2.4% (inactive); in [15] it was 7% (inactive). Also, the superoxide response (% of plate) in assay [8] is 77.9% (inactive). In addition, the aptamer binding inhibition in assay [9] was 3% (inactive). Also, the response was -9.06% (inactive) in [10] and 1.44% (inactive) in assay [12]. The binding (% of control) in assay [13] was 95.3% (inactive). The efflux inhibition (fraction of control) in assay [14] is -0.06 (inactive). For the same compound, in [16], the differentiation response was -18.4% (inactive).
Consider `Cc1cc(O)c(C(=O)Cc2csc(C)n2)c(O)c1`, for which the percent of DMSO control GFP in [1] was 102% (inactive). Further, the GFP response vs DMSO in [2] is 109% (inactive); in [4] it was 112% (inactive). Also, the percent response of DMSO control in [3] is 98.2% (inactive). For the same compound, the GFP response, % of DMSO in assay [5] was 96.1% (inactive). Moreover, the double positive events in assay [6] is 56.7%. In addition, in [6], the vesicle binding response is 15.7% (inactive). Besides, the values for the inhibition in [7], in [11] and in [15] were 1.12% (inactive), 6.62% (inactive) and 2% (inactive), respectively. In addition, the superoxide response (% of plate) in [8] is 104% (inactive). Also, the aptamer binding inhibition in [9] is 5% (inactive). Also, the response is 2.72% (inactive) in assay [10] and -0.65% (inactive) in assay [12]. The binding (% of control) in [13] was 99.5% (inactive). Also, the efflux inhibition (fraction of control) in [14] was 0.46 (active). The differentiation response in [16] is 6.49% (inactive).
Turning to `CN1CCN(C2=Nc3ccccc3Oc3ccc(Cl)cc32)CC1`, the percent of DMSO control GFP in [1] is 101% (inactive). Moreover, the GFP response vs DMSO in assay [2] is 115% (inactive); in assay [4], 79.8% (inactive). Moreover, the percent response of DMSO control in assay [3] is 111% (inactive). In addition, in [5], the GFP response, % of DMSO was 100% (inactive). In assay [6], this compound showed a double positive events of 61.6%. Also, the vesicle binding response in assay [6] is 223% (inactive). The results for the inhibition in assay [7], in assay [11] and in assay [15] were 4.52% (inactive), -13.5% (inactive) and 14% (inactive), respectively. Also, the superoxide response (% of plate) in assay [8] is 112% (inactive). Moreover, the aptamer binding inhibition in [9] was -9% (inactive). For the same compound, the response in assay [10] is -6.79% (inactive); in assay [12], 0.86% (inactive). Moreover, in assay [13], the binding (% of control) was 109% (inactive). In addition, in [14], the efflux inhibition (fraction of control) is 0.19 (inactive). Moreover, the differentiation response in assay [16] was -0.82% (inactive).
